Screens as filed in PubChem.
Shown are actives, neighbours in structure and some others; about 10% of the full set was active somewhere.
NS1 inh: inhibitors of influenza NS1 protein function; Potency, µM (doses to about 46.1 µM), for inactives: at the top dose activity, positive = more growth; 270,000 compounds, 0.4% hits; AID 2326; note: actives are rising curves; nearly all actives have a fitted effect of over 50% in size
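S. cerevisiae expressing influenza A NS1, grown in glucose, washed, then diluted 1:100 into pH 6.0 -URA galactose medium with 23 nl compound. Growth recovery read as OD600; NS1-free strain serves as control.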
SARS PLpro yeast: inhibitors of SARS-CoV papain-like protease in yeast. S. cerevisiae expressing SARS-CoV PLpro, growth rescue. Potency, µM (top dose mostly 32.9 µM), inactives show top-dose activity, positive = growth rescue, actives largely listed as activators. 330,000 compounds, 0.19% hits. AID 485353; note: 0% is about no effect; nearly all actives have a fitted effect of over 55% in size
Pf growth 48h: inhibits P. falciparum growth in the first generation, 48 h | AID 504832 | 310,000 compounds, 5.9% hits | P. falciparum luciferase growth in erythrocytes, 48 h | Potency, µM (top dose mostly 28.7 µM), inactives show top-dose activity change, negative = inhibition, actives largely listed as inhibitors; active = well fitted inhibition curve with a large enough effect; inconclusive = small, poorly fitted or top-dose-only effect, or another doubt; inactive = no such curve, though single readings can be large or run the other way; note: % is set by controls: 0 for no effect and ±100 for the full control effect
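A one-generation exposure of luciferase-tagged malaria parasites in RPMI 1640/Albumax erythrocyte culture, 37 C and 5% CO2. Inhibition is inferred from decreased luminescence after adding detection reagent.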
Pf growth 96h: P. falciparum growth inhibition at 96 hours; P. falciparum luciferase reporter growth, 96 h; Potency, µM (series often up to 28.7 µM), for the others: at the top dose activity change, negative = inhibition, most hits filed as inhibitors; 320,000 compounds, 6.9% hits; active = well fitted inhibition curve with a large enough effect; inconclusive = small, poorly fitted or top-dose-only effect, or another doubt; inactive = no such curve, though single readings can be large or run the other way; note: % is set by controls: 0 for no effect and ±100 for the full control effect
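P. falciparum expressing integrated firefly luciferase, in erythrocytes at 2% hematocrit, 0.05% parasitemia, incubated with compounds 96 h at 37 C, 5% CO2. Growth inhibition read as loss of luminescence; two-generation exposure targets delayed-death apicoplast inhibitors.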
The depositor's hits bear a star; ? = inconclusive; · = no result given; [ ] = remark or other dose. Unless noted, calls come from the whole dose curve. Potency is the fitted concentration of half-maximal effect.

SMILES	NS1 inh	SARS PLpro yeast	Pf growth 48h	Pf growth 96h
O=C(NNC(=O)c1cccs1)c1ccc(Cl)c(Cl)c1	-0.6%	-4.9%	24.7%	?
CCC(C)NC(=O)CCc1c(C)nc2c(c(C)nn2-c2ccccc2)c1C (stereo not drawn)	-0.5%	-1.0%	?	-16.3%
Cc1ccc(CNC(=O)C(=O)NCC2CCCN2S(=O)(=O)c2cccs2)cc1 (stereo not drawn)	·	-0.8%	?	?
Cc1cc(NC(=O)CSCC(=O)Nc2ccccc2N2CCCCC2)no1	·	-3.1%	13.1µM*	?
CCc1c(C)sc(NC(=O)c2cc(CC(C)C)on2)c1C#N	-12.3%	-0.6%	·	13.1µM*
CCOc1cc2[nH]c(=S)n(Cc3ccc(C(=O)O)cc3)c(=O)c2cc1OCC	5.8%	4.8%	26.1%	9.28µM*
Cc1ccc(C2Nc3ccccc3C(=O)N2CCCN2CCOCC2)cc1 (stereo not drawn)	-2.0%	1.0%	-9.8%	3.7%
O=C(CN1CCCCC1)Nc1nc(-c2ccccc2)cs1	-4.4%	5.9%	·	33.3%
O=C(c1ccco1)N1CCN(C/C=C/c2ccccc2)CC1	-1.4%	?	31.4%	-3.9%
CCSc1nc2nn(-c3ccccc3)c(=O)c-2c2n1CCCCC2	3.4%	-4.3%	-18.8%	·
Cc1cccc(C)c1NC(=O)CNC(=O)CCNC(=O)c1ccco1	·	-0.7%	-4.8%	-27.4%
CN(C)c1ccc(CNCCC(Cc2ccccc2)c2ccco2)cc1 (stereo not drawn)	-30.3%	-4.8%	?	9.28µM*
C[Se]CC[C@H](N)C(=O)O	·	·	5.6%	8.2%
CCCCCc1cc(=O)oc2c(C(CCN3CCN(c4ccccc4)CC3)c3ccc(N(C)C)cc3)c(OC)cc(OC)c12 (stereo not drawn)	7.9%	0.6%	?	?
Cc1ccc(S(=O)(=O)N2CCN(C(=O)c3ccc(N4CCCC4)c([N+](=O)[O-])c3)CC2)cc1	19.2%	2.8%	?	8.28µM*
CCOC(=O)c1ccc(NC(=O)COc2ccc(CNC3CCCCC3)cc2OC)cc1	1.3%	0.4%	4.65µM*	28.0%
COc1ccccc1C(=O)NC(=O)COC(=O)Cc1ccccc1[N+](=O)[O-]	·	-2.8%	1.6%	14.5%
COc1ccc(C(CCN2CCN(c3ccccc3)CC2)c2c(OC)cc(OC)c3c(-c4ccccc4)cc(=O)oc23)cc1 (stereo not drawn)	9.3%	1.4%	3.29µM*	4.65µM*
COC(=O)c1ccc(C2C(C#N)=C(C)NC3=C2C(=O)CC(C)(C)C3)cc1 (stereo not drawn)	-8.7%	-0.8%	7.6%	9.28µM*
Cc1cc(C(=O)CCl)c(C)n1CCc1ccccc1	·	8.7%	-12.7%	-25.7%
Cc1cccc(CS(=O)(=O)c2ncc(CO)n2C)c1	3.6%	-1.8%	·	4.4%
O=C(NCCN1CCCCCC1)C1CCCN1S(=O)(=O)c1cccc2nsnc12 (stereo not drawn)	0.8%	0.8%	1.65µM*	?
Cc1ccc(NC(=O)CSCC(=O)NCc2cccc(C(F)(F)F)c2)cc1	·	-2.3%	-15.9%	-3.8%
CCc1ccc(N(C(=O)C(F)(F)F)C(C(=O)NC2CCCCC2)c2ccncc2)cc1 (stereo not drawn)	6.7%	-2.2%	13.1µM*	2.62µM*
COc1ccccc1NC(=O)/C=C/c1ccc(OC)c(S(=O)(=O)N2CCOCC2)c1	·	-0.8%	13.1µM*	-4.5%[5.75 µM]
SMILES	NS1 inh	SARS PLpro yeast	Pf growth 48h	Pf growth 96h
COc1ccc(S(=O)(=O)N(CC(=O)NCC2CCCO2)C2CCCCC2)cc1OC (stereo not drawn)	0.5%	0.6%	11.2%	?
O=C(COc1ccc(Cl)cc1)N(Cc1ccccc1)c1ccccn1	-12.2%	0.7%	2.8%	?
CC(C)c1ccc(S(=O)(=O)/N=C2/C=C(Sc3ncn[nH]3)C(=O)c3ccccc32)cc1	-16.9%	-84.0%	1.31µM*	?
O=C(Nc1ccc(Cl)cc1C(F)(F)F)C(Sc1nnc(-c2cccs2)o1)c1ccccc1 (stereo not drawn)	24.6%	-6.8%	6.3%	?
C=C(C)COc1ccc2c(C)c(CCC(=O)NC3CC3)c(=O)oc2c1	-31.1%	-4.8%	10.4µM*	10.4µM*
CC(C1CC2CCC1C2)N1CC(O)=C(c2nc3ccccc3[nH]2)C1=N (stereo not drawn)	-5.9%	0.9%	?	3.29µM*
Cc1ccc(C(=O)c2c3ccccc3[n+]([O-])n2CCC(N)=O)cc1	6.6%	-7.8%	-3.9%	16.0%
CC(C)(C)c1ccc(N2C(=O)CSC2c2cccnc2)cc1 (stereo not drawn)	5.7%	0.6%	1.17µM*	?
CCCC(C(=O)NCc1ccco1)N(C(=O)CNS(=O)(=O)c1ccc(Cl)cc1)C1CCCC1 (stereo not drawn)	-13.6%	0.3%	11.7µM*	14.1%
COc1cc2cc(C(=O)N(C)C3CCS(=O)(=O)C3)[nH]c2cc1OC (stereo not drawn)	10.3%	3.5%	11.7%	-19.2%
